Shown are actives, neighbours in structure and some others; about 1.4% of the full set was active somewhere.
MenB inh: Mtb MenB enzyme inhibition; MenB enzyme assay, absorbance read-out; inhibition, % (test concentration not listed); actives 0.43% (n = 100,000); AID 540299; in the data active means inhibition above about 21%, passing the limit was not always enough
Target sequence (P9WNP5 whole entry, looked up): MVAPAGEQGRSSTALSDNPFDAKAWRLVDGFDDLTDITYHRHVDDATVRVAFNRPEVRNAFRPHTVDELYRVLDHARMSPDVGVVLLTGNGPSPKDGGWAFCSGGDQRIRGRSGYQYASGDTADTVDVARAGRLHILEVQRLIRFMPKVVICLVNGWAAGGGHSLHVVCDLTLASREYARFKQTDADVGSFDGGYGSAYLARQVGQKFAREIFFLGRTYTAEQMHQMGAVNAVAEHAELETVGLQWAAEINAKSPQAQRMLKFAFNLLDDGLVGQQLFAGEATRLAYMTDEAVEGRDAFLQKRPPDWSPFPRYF
PV pol inh: poliovirus RNA polymerase inhibition; % elongation, % (compound at 16.7 µg/mL); actives 0.66% (n = 150,000); P03300; AID 588519; poliovirus polymerase elongation, fluorescence polarization; stronger effect = lower value; in the data active means % elongation below about 90%
AID504770: growth inhibitors of E. coli YBA685 in a screen for V. cholerae RctB (chromosome II replication) inhibitors. E. coli YBA685 rctB-dependent plasmid, OD600 growth, 3 h; stronger effect = lower value. z-score (concentration not given with the values). actives 0.27% (n = 130,000). AID 504770; in the data active means z-score below about -2, passing the limit was not always enough
MbtI inh: MbtI salicylate synthase inhibition; P9WFX0; purified MbtI enzyme, fluorescence intensity read-out; inhibition, % (test concentration not listed); actives 0.89% (n = 100,000); AID 493033; in the data active means inhibition mostly above about 56%, no sharp cut-off; inactive means mostly below about 77%
* hit, by the source's call; . = not tested or not shown; ! = repeats disagree.

SMILES	MenB inh	PV pol inh	AID504770	MbtI inh
COc1ccccc1NC(=O)CSC(=O)c1ccccc1	.	101	0.1	87*
O=C1C(Sc2ncn[nH]2)=C/C(=N/S(=O)(=O)c2ccc(F)cc2)c2ccccc21	-6	88*	-1.2	98
NCC1OCCc2ccccc21 (configuration not stated)	-1	102	-0.6	-18
O=C(c1ccccc1)c1ccc(C(=O)c2ccccc2)cc1	1	82*	-0.4	.
O=C(Nc1cccc(F)c1)[C@H](CSCc1ccccc1)N1Cc2ccccc2C1=O	.	84*	.	.
O=c1oc2ccccc2c(O)c1NS(=O)(=O)c1ccc2c(c1)CCCC2	-23	104	-0.45	10
COCCNC(=S)N1c2ccccc2CC1C (configuration not stated)	-33	84*	-1.2	64*
O=C(O)Cn1c2ccccc2c2n[nH]c(=S)nc21	-22	101	1.3	90*
CCOC(=O)c1sc(Br)nc1C	.	.	0.95	.
COc1ccc(-c2cc(-c3ccccc3)c(C#N)c(SCC(O)CS(=O)(=O)Cc3ccc(Cl)cc3)n2)cc1 (configuration not stated)	.	105	.	.
COCCN(Cc1ccccc1)C(=O)c1ccc2c(c1)NC(=O)CS2	-48	93	0.1	63*
O=C1c2ccccc2-c2nc3ccccc3nc21	12	100	-0.4	5
CC(C)(C)c1ccc(O)c(N)c1	-23	98	-0.05	99*
Cc1ccc(CNC(=O)CN2CCC(n3nnc4cc(C)ccc43)CC2)cc1	-52	100	0.1	-1
c1ccc(CCc2nn3c(COc4ccccc4)nnc3s2)cc1	-34	99	-1	76*
Cc1ccc(C)n1CCC(=O)O	-52	69*	0.5	1
Cc1c(Cl)cccc1N1CC(C)(C)C1=O	.	.	-0.4	.
COc1ccccc1C(=O)ON1C(=O)CCC1=O	7	100	-1.1	-9
S=c1[nH]c2ccccc2n1Cc1ccccc1	-19	96	0.15	84*
O=C(COC(=O)CSc1n[nH]c(-c2ccccc2)n1)NC1CCCCC1	11	84*	0.9	.
Cc1ccn2cc(C(C)(C)C)nc2c1	.	.	-0.65	.
CSc1nsc2nc(=O)c(/C=C3\C=CC(=O)C(O)=C3)c(N)n12	-2	113	1.4	7
COC(=O)c1cncc(Br)c1	.	.	0.1	.
Cc1sc2c(c1C)C1=NS(=O)(=O)CCN1C=N2	-33	76*	0.35	112
CCOc1ccc(C(N)=S)cc1OC	-17	98	-0.3	7
SMILES	MenB inh	PV pol inh	AID504770	MbtI inh
ClCc1csc(Nc2ccccc2)n1	.	110	0.8	11
Cc1ccc(-c2csc(-c3nnn(-c4cccc(Cl)c4)c3N)n2)cc1	16	100	2.4	20
CN(c1ccccc1)S(=O)(=O)c1ccc(Cl)cc1	-18	106	-0.75	.
Cc1cc(C)c(Nc2nn3c(=O)c4cc5c(cc4nc3s2)OCO5)c(C)c1	.	87*	.	.
COc1ccc(-c2csc(-n3nc(C)cc3C)n2)cc1	.	.	-0.45	.
CC1=CC(=O)CN(S(=O)(=O)c2ccc(C)cc2)C1	-2	94	-0.55	.
CCS(=O)(=O)c1nnnn1-c1ccccc1	42*	103	-0.2	29
O=C1N(CN(CCc2ccccc2)Cc2ccccc2)c2ccccc2C12OCCCO2	13	101	-0.45	1
COc1cc2c(cc1OC)CN(c1ccc3ccccc3n1)CC2	-5	89*	-0.15	-27
Cc1nc(NCCC(=O)O)c2c3c(sc2n1)CCCC3	-36	104	-1.1	4
S=c1[nH]nc(-c2ccccc2)n1-c1ccccc1	-17	101	0.05	3
CC(=O)Nc1ccc(N=NN2CCCCC2)cc1	-29	104	-2.5*	23
COc1ccccc1C(=O)/C=C1\NC(=O)CS1	-23	107	-1	18
O=S(=O)(NNc1nccc(-c2cccnc2)n1)c1cccc(C(F)(F)F)c1	5	101	-1	55*
Cc1ccc(S(=O)(=O)Nc2c(C#N)c3nc4ccccc4nc3n2Cc2ccccc2)cc1	-33	73*	0.25	-22
CCCn1c(SCC(=O)c2cccs2)n[nH]c1=O	-15	.	0.2	64*
CC(C)(C)Sc1ccc(SC#N)s1	-32	95	0.75	81*
Cc1cccc2nc(-c3cc4ccccc4s3)oc(=O)c12	.	.	1.4	.
O=CNc1ccc(OC(=O)c2cncc(Br)c2)cc1	-23	78*	-0.15	-8
CC(C)(C)NC(=O)NC(=O)Cn1nnc(-c2ccccc2)n1	-10	96	-0.15	-4
c1ccc(N2CN3CN2CN3c2ccccc2)cc1	-4	104	1.5	-220
CN(C)C(=S)Nc1ccccc1N1CCOCC1	-11	98	-0.6	95*
CCCn1c(C)cc(C(=O)Cn2ncc(Cl)c(Cl)c2=O)c1C	-28	115	-0.15	-5
O=C(C[n+]1cccc(C(=O)Nc2ccccc2)c1)c1ccc(N2C(=O)c3ccccc3C2=O)cc1	-89	102	-2.8	57*
CC1CCCN(C(=O)c2cccc3c2SCCC3=O)C1 (configuration not stated)	-3	104	-0.7	-8
SMILES	MenB inh	PV pol inh	AID504770	MbtI inh
C[C@H](NS(=O)(=O)c1ccccc1F)C(=O)OCc1ccccc1F	-7	108	-0.05	5
S=c1n(CN2CCCCC2)nc(-c2ccccc2)n1-c1ccccc1	-29	101	0	.
COc1ccc(/C=C2/C(=O)N(C)c3ccccc32)cc1	-64	100	0.25	17
Cc1ccccc1Nc1nn2c(=O)c3ccc(C(=O)NCc4ccccc4)cc3nc2s1	.	104	.	.
CC1=C(C)NC(=S)SC1	-20	99	1.6	97*
O=S(=O)(Nc1ncccn1)c1ccccc1	0	101	-0.6	-8
CC1(C)C(=O)NCCN1C(=O)CCC(=O)O	31*	100	-0.35	-2
CCCn1c(CCC(=O)Nc2ccccc2)nc2cccnc21	-6	99	-1	1
O=C1c2ccccc2C(=O)N1CCSC1=NN2CCS(=O)(=O)N=C2S1	1	84*	1.7	29
Cc1cc(NC(=S)NC(=O)c2cn(-c3ccccc3)nc2-c2cccc(Br)c2)no1	-37	106	1	-5
O=C1OC2(O)c3ccccc3C(=O)N2c2ccccc21 (configuration not stated)	-4	104	0.6	6
CC(NCCC(=O)O)c1ccccc1 (configuration not stated)	34*	99	1.6	-3
O=C1c2ccccc2C(=O)N1CCc1nn2c(-c3cccnc3)nnc2s1	9	100	-0.4	87*
N#Cc1cccc(NC(=O)Nc2cccs2)c1	12	101	-3.1*	13
Cc1ccc(-c2n[nH]c(=S)[nH]c2=O)cc1	-26	107	0.3	30

Compound activity from PubChem BioAssay.
